# Inconclusive results are not listed. A call without a number means that no potency is given here. The source made the active and inactive calls. The call rests on the fitted dose curve. Positions of bridges follow the written chain, without caps; N, C: chain ends. Non-standard residues stand in square brackets, D forms with d. Residues, ends and D or L forms follow the SMILES beside them. *: point of attachment. X1 = CC[C@@H](C)[C@@H](N)C1=N[C@H](C(=O)*)CS1; d(aIle) = CC[C@H](C)[C@@H](N)C(=O)O; dOrn = NCCC[C@@H](N)C(=O)O
# Assay: qHTS assay for small molecule agonists of the p53 signaling pathway (AID 651631); further: nearly all actives have a fitted effect of over 15% in size
# Conditions: HCT-116 p53RE-bla reporter, beta-lactamase FRET ratio, 16 h; series mostly up to 73.3 µM
# Source text: U.S. Tox21 Program National Center for Advancing Translational Sciences [NCATS] NIH Chemical Genomics Center [NCGC] U.S. Environmental Protection Agency [EPA] National Institutes of Environmental Health Sciences [NIEHS] National Toxicology Program [NTP] U.S. Food and Drug Administration [FDA] Tox21 Assay Overview: p53, a tumor suppressor protein, is activated following cellular insult, including DNA damage and other cellular stresses. The activation of p53 regulates cell fate by inducing DNA repair, cell cycle arrest, apoptosis, or cellular senescence. The activation of p53, therefore, is a good indicator of DNA damage and other cellular stresses. The CellSensor p53RE-bla HCT-116 cell line (Invitrogen) contains a stably integrated beta-lactamase reporter gene under control of the p53 response elements. The activation of the reporter gene under culture conditions can be detected by fluorescence intensity. This cell line was used to screen the Tox21 compound library in a 1536-well plate format and to identify agonists that activate the p53 signaling pathway.
# Tox21 Assay Protocol Summary: The p53RE-bla cells were dispensed at 4,000 cells/5 ul/well in 1536-well black wall/clear bottom plates using a Multidrop dispenser. After the assay plates were incubated at a 37 C/5% CO2 incubator for 5 hours, 23 nL of compounds dissolved in DMSO, positive controls or DMSO only was transferred to the assay plate by a pin tool. The plates were incubated at 37 C for 16 hours. After 1 uL of LiveBLAzerTM B/G FRET substrate was added using a Flying Reagent Dispenser, the plates were incubated at room temperature for 2 hours, and fluorescence intensity was measured by an Envision plate reader.
# Potency means the concentration at half of the fitted maximal effect.
row,SMILES,Potency
1,O=P(O)(O)C(O)(Cn1ccnc1)P(=O)(O)O,inactive
2,CC12CCC(C1)C(C)(C)C2=O (stereo not given),inactive
3,C=CCN1C(=O)C(CC(C)C)NC1=S (stereo not given),inactive
4,Cc1c(O)c(=O)ccn1C,inactive
5,N[C@H](C(=O)O)[C@@H]1CC(Cl)=NO1,2.98 µM (active)
6,O=C(O)c1cc(O)c2c(c1)[C@H]([C@H]1c3cc(C(=O)O)cc(O)c3C(=O)c3c(O[C@@H]4O[C@H](CO)[C@@H](O)[C@H](O)[C@H]4O)cccc31)c1cccc(O[C@@H]3O[C@H](CO)[C@@H](O)[C@H](O)[C@H]3O)c1C2=O,inactive
7,CO/N=C(\C(=O)N[C@@H]1C(=O)N2C(C(=O)O)=C(COC(C)=O)CS[C@H]12)c1csc(N)n1 (stereo in doubt),inactive
8,CCCCCCOC(=O)c1cccnc1,inactive
9,O=C(O)/C=C/C(=O)Nc1ccc(S(=O)(=O)Nc2nccs2)cc1,inactive
10,OCCCNc1ccccc1,inactive
11,c1ccc(-n2cnnn2)cc1,inactive
12,C[C@H](Cc1ccc(O)c(O)c1)[C@@H](C)Cc1ccc(O)c(O)c1,inactive
13,NCC[C@H](O)C(=O)N[C@@H]1C[C@H](N)[C@@H](O[C@H]2O[C@H](CN)CC[C@H]2N)[C@H](O)[C@H]1O[C@H]1O[C@H](CO)[C@@H](O)[C@H](N)[C@H]1O,inactive
14,CC(=O)OCC1=C(C(=O)O)N2C(=O)[C@@H](NC(=O)Cc3ccccc3)[C@H]2SC1,inactive
15,O=C1c2ccccc2C(=O)C1c1ccc(F)cc1,inactive
16,O=C1OC(=O)c2cc(-c3ccc4c(c3)C(=O)OC4=O)ccc21,inactive
17,O=C1CCC(c2ccccc2)(C2CCN(Cc3ccccc3)CC2)C(=O)N1 (stereo not given),inactive
18,CCC(=O)OC(OP(=O)(CCCCc1ccccc1)CC(=O)N1C[C@H](C2CCCCC2)C[C@H]1C(=O)O)C(C)C (stereo not given in full),inactive
19,O=C(O)[C@@H]1C[C@H](CP(=O)(O)O)CCN1,inactive
20,NS(=O)(=O)c1cc(Cl)c(Cl)c(S(N)(=O)=O)c1,inactive

row,SMILES,Potency
1,C[C@@H]1O[C@@H](OC[C@H]2O[C@@H](Oc3c(-c4ccc(OCCO)c(OCCO)c4)oc4cc(OCCO)cc(O)c4c3=O)[C@H](O)[C@@H](O)[C@@H]2O)[C@H](O)[C@H](O)[C@H]1O,inactive
2,CNC(=O)C[C@@H](N)C(=O)N[C@@H](C(=O)N[C@@H]1C(=O)N2[C@@H]1SC(C)(C)[C@@H]2C(=O)O)c1ccc(O)cc1,inactive
3,Cc1cc(-c2ccc(N=Nc3ccc4c(S(=O)(=O)O)cc(S(=O)(=O)O)c(N)c4c3O)c(C)c2)ccc1N=Nc1ccc2c(S(=O)(=O)O)cc(S(=O)(=O)O)c(N)c2c1O,inactive
4,N=C(N)c1ccc(/C=C/c2ccc(C(=N)N)cc2O)cc1,inactive
5,Cc1cc(CC(C)CC(C)(C)C)n(O)c(=O)c1 (stereo not given) (tested in a mixture with another compound),9.44 µM (active)
6,CCCOC(=O)c1ccccc1O,inactive
7,O=C(O)[C@H]1CN(C/C=C/P(=O)(O)O)CCN1,inactive
8,C[N+]1(CCCCC[N+]2(C)CCCC2)CCCC1,inactive
9,CCc1cn([C@H]2C[C@H](O)[C@@H](CO)O2)c(=O)[nH]c1=O,inactive
10,COc1c(O)cc2c(c1O)[C@@H]1O[C@H](CO)[C@@H](O)[C@H](O)[C@H]1OC2=O,inactive
11,CC[C@H]1OC(=O)C[C@@H](O)[C@H](C)[C@@H](O[C@@H]2O[C@H](C)[C@@H](O)[C@H](N(C)C)[C@H]2O)[C@@H](CCN2C[C@H](C)C[C@H](C)C2)C[C@@H](C)C(=O)/C=C/C(C)=C/[C@@H]1CO[C@@H]1O[C@H](C)[C@@H](O)[C@@H](OC)[C@H]1OC,inactive
12,C=CC[N+]1([C@H]2C[C@H]3[C@@H]4CC[C@H]5C[C@H](O)[C@@H](N6CCOCC6)C[C@]5(C)[C@H]4CC[C@]3(C)[C@H]2OC(C)=O)CCCC1,inactive
13,CC[C@@H](C)[C@H](N)C(=O)O,inactive
14,COC1[C@@H](O[C@@H]2O[C@H](C)[C@@H](O[C@H]3C[C@@](C)(O)[C@H](OC(=O)CC(C)C)[C@H](C)O3)[C@H](N(C)C)[C@H]2O)[C@@H](CC=O)C[C@@H](C)[C@@H](O)/C=C/C=C/C[C@@H](C)OC(=O)C[C@H]1OC(C)=O (stereo not given in full),inactive
15,C=C1[C@@H]2CC[C@@H](C2)C1(C)C,inactive
16,C[C@@H]1C[C@H]2[C@@H]3C[C@H](F)C4=CC(=O)C=C[C@]4(C)[C@@]3(Cl)[C@@H](O)C[C@]2(C)[C@H]1C(=O)COC(=O)C(C)(C)C,inactive
17,CN(Cc1ccccc1)Cc1ccccc1,inactive
18,CC[C@@H](C)[C@@H](N)C1=N[C@H](C(=O)N[C@@H](CC(C)C)C(=O)N[C@@H](CCC(=O)O)C(=O)N[C@@H](C(=O)N[C@@H]2CCCCNC(=O)[C@@H](CC(N)=O)NC(=O)[C@@H](CC(=O)O)NC(=O)[C@@H](Cc3cnc[nH]3)NC(=O)[C@@H](Cc3ccccc3)NC(=O)[C@@H]([C@H](C)CC)NC(=O)[C@@H](CCCN)NC2=O)[C@@H](C)CC)CS1 (X1-LE[d(aIle)][dK][dOrn][dI][dF][dH][dD][dN]; lactam 4-C),inactive
19,COc1cc2c(c(OC)c1OC)-c1c(cc3c(c1OC)OCO3)C[C@@H](C)[C@](C)(O)C2,inactive
20,NC(=O)CC[C@@H]1NC(=O)[C@H](Cc2ccccc2)NC(=O)[C@H](Cc2ccc(O)cc2)NC(=O)[C@@H](N)CSSC[C@@H](C(=O)N2CCC[C@H]2C(=O)N[C@@H](CCCN=C(N)N)C(=O)NCC(N)=O)NC(=O)[C@H](CC(N)=O)NC1=O,inactive

# — PubChem BioAssay (Tox21)
